Rows were chosen to be rich in hits. Some 3.8% of all compounds tested hit in one or more screens of this group.
S2 tox = reduces viability in counter-screen for ATXN expression inhibitors. S2 cells (HEK-293 line with an ATXN2-luciferase reporter) viability, CellTiter-Fluor protease fluorescence, 24 h. Potency, µM (top dose mostly 56.7 µM), hits mostly cytotoxic. actives 0.49% (n = 400,000). AID 651635; also: nearly all actives have a fitted effect of over 40% in size
TGFb inhibitor = inhibitors of TGF-b signaling; HepG2 CAGA-GFP TGF-b/SMAD3 reporter, GFP fluorescence, 18 h; TGF-beta stimulated, 500 pg/mL final; Potency, µM (series often up to 46.1 µM), usual class: inhibitors; actives 1.2% (n = 410,000); AID 588855; also: nearly all actives have a fitted effect of over 65% in size
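First, reporter cells (HEPG2 CAGA-GFP) rested 2 h at 37 degrees C. Next, compounds were pinned in and TGF-beta added to 500 pg/mL final. After 18 h, GFP was imaged per cell and summed per well.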
Nrf2 block = inhibitors of Nrf2 signaling; A549 ARE-Fluc reporter, luciferase luminescence, 18-24 h; Potency, µM (series often up to 46 µM), actives largely listed as inhibitors; actives 2.1% (n = 360,000); AID 504444; also: nearly all actives have a fitted effect of over 60% in size
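Cells were seeded and rested 2 h, then exposed to compounds for 18-24 h. CellTiter-Fluor was read first as a viability measure. BugLite was added 15 min before the final luminescent read of ARE-luciferase activity in A549 cells.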
HepG2 tox = HepG2 cytotoxicity, counter-screen for TGF-b inhibitors. HepG2 CAGA-GFP viability, ATP luminescence, 18 h. Potency, µM (top dose mostly 46.1 µM), actives largely listed as cytotoxic. actives 0.76% (n = 410,000). AID 588856
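HepG2 CAGA-GFP cells (1000/well, DMEM with 1% FBS) received compound, then TGF-beta at 500 pg/mL final, and were incubated 18 hours at 37 degrees C. Viability was read by CellTiter-Glo luminescence. Media-only wells were set as complete cell-killing and DMSO as no toxicity.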
ATXN2 expr inh = ATXN2 expression inhibition; actives 0.72% (n = 360,000); Potency, µM (highest dose often 57 µM), most hits filed as inhibitors; HEK-293 ATXN2-luciferase reporter, luminescence, 24 h; AID 1745845; also: nearly all actives have a fitted effect of over 55% in size
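qHTS (up to 57 uM final) was run with 24 h compound exposure of reporter cells at 37 °C. Each well was multiplexed: SteadyGlo luminescence measured ATXN2-luciferase expression after a fluorogenic Gly-Phe-AFC viability readout (25 uM final).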
A549 viability = kills or reduces viability of A549 cells in Nrf2 counter-screen | A549 ARE-Fluc cells, CellTiter-Fluor viability, 18-24 h | Potency, µM (titrated, usually from 46 µM), hits mostly inhibitors | actives 0.16% (n = 390,000) | AID 504648
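Cytotoxicity counterscreen: CellTiter-Fluor fluorescence was measured in A549 ARE_Fluc cells after 18-24 h of compound exposure in a concentration series. The subsequent BugLite luminescent read reports ARE-luciferase activity.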
A number is an active result; 0 = inactive; ? = inconclusive; - = not tested or not shown; ! = repeats disagree. Calls follow the shape of the dose curve; as a rule, active = well fitted curve in the direction sought with a large enough effect; inconclusive = small, poorly fitted or top-dose-only effect, or another doubt; inactive = no such curve, though single readings can be large; an effect the other way counts as inactive or inconclusive.

SMILES | S2 tox | TGFb inhibitor | Nrf2 block | HepG2 tox | ATXN2 expr inh | A549 viability
CCn1cc(-c2cc(C(=O)O)c3ccccc3n2)cn1 | 0 | 0 | 18µM | 0 | ? | 0
COc1ccc(C2c3c(ncn(CCN4CCOCC4)c3=N)Oc3ccc4ccccc4c32)cc1OC (stereo not drawn) | - | ? | 0 | 14.1µM | ? | ?
CCN(CC)S(=O)(=O)c1ccc(/C=C/C(=O)Nc2ccc(N3CCOCC3)cc2)cc1 | 0 | 0 | 16µM | 0 | - | 0
CC1=CC(=O)Nc2ncccc2O1 | ? | ? | - | 0 | - | -
O=C(c1cc2nc(-c3cccs3)cc(C(F)(F)F)n2n1)N1CCCc2ccccc21 | 0 | 0 | 18.4µM | 0 | 0 | 0
CC(=O)NC(CC(=O)Nc1nc(-c2ccc(N(C)S(C)(=O)=O)cc2)cs1)c1ccccc1 (stereo not drawn) | 0 | 0 | 21µM | 0 | 0 | 0
CCOC(=O)c1c(NC(=O)COC(=O)Cc2ccccc2[N+](=O)[O-])sc(C(=O)N(C)C)c1C | 0 | 0 | 0 | 0 | 0 | 0
Cc1ccccc1CN(c1ccc(C(=O)N2CCc3ccccc3C2)cc1)S(C)(=O)=O | 0 | 0 | 15µM | 0 | 0 | 0
O=C(C1=C[C@@H](c2ccc(Br)cc2)C[C@@H](OCc2ccc(CO)cc2)O1)N1CCN(Cc2ccccc2)CC1 | ? | ? | 21µM | 0 | 0 | ?
Nc1ccc(Nc2ccccc2)c(Cl)c1 | 0 | 0 | 0 | 0 | 0 | 0
O=S(=O)(c1ccc(Cl)c(NC(=S)N/N=C/c2ccc(O)cc2)c1)N1CCOCC1 | ? | ? | 16µM | 0 | ? | 0
CCN(CC)CCCCNc1nc2cc(Cl)c(Cl)cc2nc1-c1ccc(-c2cccs2)s1 | - | - | - | - | 21.7µM | -
O=C(c1cccc(Cl)c1)N1CCN(c2ccccn2)CC1 | 0 | 0 | 0 | 0 | 0 | 0
C[C@@H](CN1C2=NC[C@H](Cc3ccccc3)N2C[C@H]1Cc1ccc(O)cc1)NC(=O)CCC1CCCCC1 | 22µM | ? | 0 | 0 | 28µM | 0
O=C(NC(=S)Nc1cc(Cl)ccc1O)c1cccc(Br)c1 | 0 | 10µM | ? | 0 | - | 0
O=S(=O)(Nc1nc2ccccc2nc1Nc1ccc(N2CCOCC2)cc1)c1cc(Cl)ccc1Cl | 0 | 0 | 0 | 0 | 0 | 0
COC(=O)C1=C(C)NC2=C(C(=O)CCC2)C1c1cn(Cc2ccc(Br)cc2)nc1-c1ccccc1 (stereo not drawn) | 0 | 0 | ? | 0 | 0 | 0
O=C(Nc1ccc(N2CCN(c3ccc(O)cc3)CC2)cc1)Oc1ccccc1 | 0 | 0 | ? | 0 | 0 | 0
OCCCn1c(-c2ccccc2)csc1=Nc1ccccc1 | ? | 0 | 0 | 0 | 0 | 0
Cc1ccc(-n2[nH]c(C)c(N=Nc3cccc(-c4cccc(C(=O)O)c4)c3O)c2=O)cc1C | 0 | - | - | - | ? | -
COc1cc(C)ccc1OCc1cc(C(=O)N2CCC(c3ccc(F)cc3)C2)no1 (stereo not drawn) | 0 | 0 | ? | 0 | - | 0
COc1ccc(N2CCN(C(c3ccccc3)c3nnnn3C(C)C)CC2)cc1 (stereo not drawn) | - | 0 | 0 | 0 | - | 0
Clc1cccc(CNc2ccn3nc(-c4ccc(OCCN5CCOCC5)cc4)cc3n2)c1 | - | 11.2µM | - | 0 | ? | -
Cc1cc(C(=O)N/N=C/c2ccc([N+](=O)[O-])s2)n[nH]1 | ? | 11µM | ? | 18µM | 14µM | ?
Cc1ccc2c(c1C)NC(=O)C21N2CCCC2C(C(=O)c2ccc3ccccc3c2)C12C(=O)Nc1ccccc12 (stereo not drawn) | 0 | 15.8µM | ? | 0 | - | 0
SMILES | S2 tox | TGFb inhibitor | Nrf2 block | HepG2 tox | ATXN2 expr inh | A549 viability
CC(C)C[C@H]1CN=C(Nc2ccccc2)N1CCCC1CCCC1 | ? | ? | 0 | 0 | ? | 0
COc1ccc(NC(=O)CCC(=O)c2cccs2)cc1S(=O)(=O)Nc1ccc(Cl)cc1 | ? | 0 | 0 | 0 | 0 | 0
CC(=O)Nc1ccc(-c2csc(NC(=O)CC(NC(C)=O)c3ccccc3)n2)cc1 (stereo not drawn) | 0 | 0 | 0 | 0 | 0 | 0
CCn1c(C(=O)OC)cc2c1ccn2-c1ccc(F)cc1 | 0 | 0 | ? | 13µM | 0 | 0
COc1cccc(CNC(=O)CN2C(=O)CCn3nc(-c4cn(C)c5ccccc45)cc32)c1OC | 0 | 0 | - | 0 | 0 | 0
COc1ccc(C(=O)Cn2c(=O)n3nc(CCn4nc(C)cc4C)nc3c3cc(OC)c(OC)cc32)cc1 | - | 0 | - | 0 | - | 0
CCN(c1ccccc1)S(=O)(=O)c1ccc(OC)c(NC(=O)Cn2cnc3c2c(=O)n(C)c(=O)n3C)c1 | 0 | 2.8µM | 0 | 0 | 0 | 0
Cc1nn2c(SCC(=O)c3cccs3)cc(C(C)(C)C)nc2c1-c1ccccc1 | 0 | ? | 21µM | 0 | 0 | ?
COC(=O)c1cc2oc(C)cc2n1CC(=O)Nc1ccc(C)cc1C | 0 | 0 | 0 | 0 | 0 | 0
CCOC(=O)C1CCCN(C(=O)c2cc(C)n(C(C)(C)C)n2)CC1 (stereo not drawn) | 0 | 0 | - | 0 | 0 | -
O=C(Nc1ccc(F)cc1F)c1cccc(C(=O)Nc2ccc(F)cc2F)n1 | 4.47µM | 0 | ? | 0 | 2.51µM | ?
Cc1oc(-c2ccccc2F)nc1CS(=O)(=O)CC(=O)NCCCN1CC(C)CC(C)C1 (stereo not drawn) | 0 | 0 | 0 | 0 | 0 | 0
Cc1ccc(Cn2c(=N)n(CC(=O)c3ccc([N+](=O)[O-])cc3)c3ccccc32)cc1 | - | 0 | 0 | 0 | 20µM | 0
N#Cc1ccccc1Sc1ccccc1C(=O)OCC(N)=O | 0 | 0 | 0 | 0 | - | 0
CCS(=O)(=O)c1ncc(Cl)c(C(=O)N(Cc2ccccc2)Cc2ccco2)n1 | - | ? | 23µM | 5.6µM | - | 16µM
Nc1ccc2cccnc2c1 | - | 0 | - | 0 | - | -
COc1ccc(C2CC(O)(c3ccccc3)Oc3cc(OC)c(OC)c(OC)c32)cc1 (stereo not drawn) | ? | ? | ? | 0 | 0 | ?
COc1ccc(C(=O)C(C)Oc2cccc(NC(=O)c3cccc([N+](=O)[O-])c3)c2)cc1 (stereo not drawn) | 0 | 0 | 25.9µM | 0 | 0 | 0
COc1cccc(OC)c1C(=O)Nc1cccc(S(=O)(=O)Nc2ccccc2Cl)c1 | 0 | 0 | ? | 0 | 0 | 0
Cc1ccc(NC(=O)c2ncn(CCCN[C@H](C)c3cccc4ccccc34)n2)cc1C | 22µM | ? | 0 | 0 | ? | 0
Cc1ccc2nc(N3C(=O)CNC3=S)sc2c1 | 0 | 11µM | ? | 0 | ? | 0

Source: PubChem BioAssay (National Center for Advancing Translational Sciences (NCATS))
